Most compounds without a hit are left out; they make up all but 5.8% or so of the library.
VP16 counter: VP16 counterscreen qHTS for inhibitors of ROR gamma transcriptional activity; actives 3.5% (n = 310,000); AID 2546, 2010; Potency, µM (top dose mostly 53.6 µM), for inactives: top-dose activity, negative = inhibition, most hits filed as inhibitors; Drosophila S2 Gal4-VP16 UAS-luciferase, luminescence, 20 h;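 also: Gal4-VP16 expression switched on by copper sulfate through the metallothionein promoter; potency is read from the fitted curve at half-maximal effect; % is scaled to controls: 0 for no effect and ±100 for the full control effect; nearly all actives have a fitted effect of over 50% in size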
TRPV1 potentiator: HTS Assay for Compounds that Act as Potentiators of the Vanilloid Receptor 1; Transient receptor potential cation channel subfamily V member 1 (Homo sapiens), Q8NER1; TRPV1-expressing cells, Fluo-8 calcium influx, capsaicin EC20 potentiation; potentiation, % at 8.33 µM; AID 540277, 2011; actives 0.02% (n = 320,000); in the data active = potentiation above about 80%; inconclusive = between about 30% and that limit; also: 0% is about no effect
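Fluo-8 calcium influx in TRPV1-expressing cells, kinetic read (ex 480/em 520 nm). Compound added and read 3 min for agonist activity, followed by capsaicin at EC20 final and 2 min further read for enhancement.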
uPA generation: qHTS for Inhibitors of Cell Surface uPA Generation; cell surface uPA generation assay, qHTS; Potency, µM (highest dose often 38.3 µM), without a hit: at the top dose activity change, negative = inhibition, actives largely listed as inhibitors; actives 0.31% (n = 330,000); active = well fitted inhibition curve with a large enough effect; inconclusive = small, poorly fitted or top-dose-only effect; inactive = no such curve, though single readings can be large or run the other way; tested in mouse RAW 264.7 cells; also: potency is read from the fitted curve at half-maximal effect; % is scaled to controls: 0 for no effect and ±100 for the full control effect; nearly all actives have a fitted effect of over 55% in size
RORgamma inh: qHTS for inhibitors of ROR gamma transcriptional activity; Drosophila S2 Gal4-RORgamma UAS-luciferase reporter, 20 h; Potency, µM (doses to about 53.6 µM), without a hit: top-dose activity change, negative = inhibition, actives largely listed as inhibitors; actives 5.4% (n = 310,000); AID 2551, 2010; also: potency is read from the fitted curve at half-maximal effect; % is scaled to controls: 0 for no effect and ±100 for the full control effect; nearly all actives have a fitted effect of over 60% in size
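Drosophila S2 cells stably expressing Gal4-DBD/mouse RORγ fusion under metallothionein promoter plus UAS-luciferase; compound 1 h, then 700 uM CuSO4 induction for 20 h at ambient temperature; inhibition read as reduced luminescence.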
TRPV1 ag: HTS Assay for Compounds that Act as Agonists of the Vanilloid Receptor 1; TRPV1-expressing cells, Fluo-8 calcium influx, agonist mode; activation, % at 8.33 µM; actives 0.19% (n = 320,000); AID 540275, 2011; in the data active = activation above about 80%; inconclusive = between about 30% and that limit; also: 0% is about no effect
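TRPV1-expressing cells were cultured overnight at 35.5C and loaded with Fluo-8 calcium dye for 40 to 90 min at room temperature. After a 10 s baseline, compound was added and calcium influx was read kinetically for 3 min (ex 480/em 520 nm).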
An asterisk follows results filed as active; ? = inconclusive; · = no result given; [ ] = another dose, or the depositor's remark. Unless noted, calls follow the shape of the dose curve; as a rule, active = well fitted curve in the direction sought with a large enough effect; inconclusive = small, poorly fitted or top-dose-only effect, or another doubt; inactive = no such curve, though single readings can be large; an effect the other way counts as inactive or inconclusive.

SMILES	VP16 counter	TRPV1 potentiator	uPA generation	RORgamma inh	TRPV1 ag
COC(=O)c1ccccc1NC(=S)NC(=O)c1cccc2ccccc12	18µM*	18	-1%	4.5µM*	3
COc1cnc(-c2ccccn2)nc1Oc1ccc(Cl)c2ccccc12	7.9µM*	·	1%	1.3µM*	·
Cc1onc(-c2ccccc2)c1C(=O)NC(=S)Nc1sc2c(c1C#N)CCC(C)C2 (stereo unspecified)	?	-1	3%	2.8µM*	5
Cc1ccc(-n2nc(C)c3c(C)c(CCC(=O)NCc4ccco4)c(C)nc32)cc1	-14%	-13	10%	-32%	82*
Cc1cc(C)c2c(N)c(C(=O)Nc3ccccc3Br)sc2n1	-11%	2	5%	-11%	-6
O=c1c2ccccc2c(=O)n2n1Cc1ccccc1C2	24%	?	-5%	?	-2
O=C1CC(C2CCCO2)C(=O)N1c1ccc(Cl)c(Cl)c1 (stereo unspecified)	11µM*	-5	-4%	?	8
COc1ccc(-c2cnnc(N/N=C/c3ccc(C)o3)n2)cc1	-9%	-6	-2%	5µM*	4
Cc1onc(-c2ccccc2Cl)c1C(=O)Nc1nnc(-c2ccc(Cl)cc2Cl)s1	?	11	-1%	14µM*	-3
Cc1ccc(C(=O)c2c(NC(=O)c3ccccc3C)sc(C)c2C)cc1	17%	·	2%	6%	·
N=c1c2c(ncn1CCCO)Oc1c(ccc3ccccc13)C2c1ccccc1 (stereo unspecified)	?	-17	?	18µM*	17
Oc1c(C(c2ccccn2)N2CCC(Cc3ccccc3)CC2)cc(Cl)c2cccnc12 (stereo unspecified)	?	-25	-14%	?	21
Cc1cc2c(nc1C)CCCN2CC(O)CN1CCCc2nc(C)c(C)cc21	-1%[10 µM]	·	·	16%[10 µM]	·
COc1ccc(-c2ccc(CCC(=O)O)n2-c2ccccc2OC)cc1	5%	20	2.2µM*	-9%	-2
Cc1ccc(CN2CC(C(=O)NNC(=O)c3ccc(F)cc3)CC2=O)cc1 (stereo unspecified)	·	24	7%	·	1
O=C(O)c1cccc(COc2ccccc2Cl)c1	1.1µM*	-22	·	24%	1
COc1cc(CCN2C(=O)N[C@@H](c3ccccc3)C(C(C)=O)=C2C)cc(OC)c1OC	1%	·	·	0%	·
CC(NCC(O)COCc1cccs1)C1CC2CCC1C2 (stereo unspecified)	10%	2	-1%	-5%	1
Cc1cccc(Cc2cnc(N3C(=N)SC(c4ccccc4)C3=O)s2)c1 (stereo unspecified)	1.3µM*	14	-10%	?	-2
CCOC(=O)C1CCCN(C(=O)COc2ccc(N(C)S(=O)(=O)c3ccc(F)cc3)cc2)C1 (stereo unspecified)	-9%	4	-11%	0%	2
Cc1ccc(C(=O)C(C)OC(=O)Cn2[nH]c(=O)c3ccccc3c2=O)cc1C (stereo unspecified)	13%	-21	-12%	16%	-4
O=c1c2cc3c(cc2[nH]c(=S)n1C1CCN(Cc2ccccc2)CC1)OCO3	3.5µM*	-2	2%	5µM*	1
Cc1nnsc1NC(=O)OCc1ccc(Cl)cc1Cl	-9%	-3	-5%	?	12
O=C(COc1ccc2ccccc2c1Br)N1CCCCC1	-8%	0	11%	-27%	16
CC(=O)Nc1ccc(SCC(c2ccccc2)N2CCN(CC(C)C)CCC2=O)cc1 (stereo unspecified)	27%	·	·	?	·
O=C(Nc1nc2ccccc2[nH]1)c1ccc(F)cc1	5.6µM*	-10	·	2.8µM*	9
C=C(C)CN(CC)c1nc(N)c2c(N)nc3c(c2c1C#N)CC(=O)N3C12CC3CC(CC(C3)C1)C2	-8%	3	-13%	-15%	-3
CCCCCCCCNc1ncnc2ccccc12	0.35µM*	6	-24%	2.2µM*	?
Cc1cc(C)cc(NC(=S)NC(=O)CCN2C(=O)c3ccccc3C2=O)c1	4.5µM*	6	-4%	3.5µM*	-6
